Reference: PubChem BioAssay
The source made the active and inactive calls.

System: not listed separately
Test: forskolin-driven CRE-LacZ activity in PC12 – cell-based, CRE-LacZ reporter, forskolin-stimulated, primary screen (AID 1146);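 also: PC12 cells with 6xCRE LacZ reporter stimulated by forskolin 10 µM; beta-galactosidase reporter signal reflecting CREB driven transcription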
Conditions: luminescence, 4.5 h, higher = more signal, called active from +8 up or from −8 down

| Compound | z-score |
| --- | --- |
| C=CCC1=C[C@H]2[C@H]([C@@H]3C=C[C@]2(CC=C)C(=O)[C@]32CO2)[C@@]2(CO2)C1=O | 1.62 (inactive) |
| Cc1ccc(S[C@]2(C(=O)O)CC(=O)N(Cc3ccccc3)[C@@H]2c2ccc(CO)cc2)cc1 | -0.84 (inactive) |
| CCCNC(=O)[C@@H]1c2ccccc2C(=O)N(Cc2cc(F)cc(C(F)(F)F)c2)[C@H]1c1ccc(CO)cc1 | -1.53 (inactive) |
| O=C1c2ccccc2[C@](Cc2ccccc2I)(C(=O)O)[C@H](c2ccc(CO)cc2)N1C1CCCCC1 | -0.298 (inactive) |
| [N-]=[N+]=NCc1ccccc1C[C@]1(C(N)=O)N=C(c2ccc(OCCCO)cc2)O[C@H]1c1ccccc1CN=[N+]=[N-] | -0.375 (inactive) |
| CO[C@H]1COC(=O)[C@H](C)NC(=O)CC=C[C@@H](C)[C@H](NS(=O)(=O)c2ccc(C)cc2)COC(=O)[C@@H](OCc2ccccc2)C=C[C@@H]1C | -0.594 (inactive) |
| COC(=O)c1c(CC[C@@H](CO)NC(=O)N[C@H](Cn2cc(-c3cncn3C)nn2)C(C)C)oc(C(C)=O)c1C(=O)OC | -1.4 (inactive) |
| C=C(COC)/C(=C/C[C@@H](OC(C)=O)c1cccc(OCCO)c1)c1cc(C(=O)OC)ccc1OC | -1.89 (inactive) |
| CC(C)[Si]1(C(C)C)O[C@@H](c2ccccc2)c2cc(C3CC3)nc(-c3ccc(Oc4ccccc4)cc3)c21 | -0.59 (inactive) |

Molecular target: Streptavidin (Streptomyces avidinii) (UniProt P22629)
Test: compounds binding control protein streptavidin – biophysical, small-molecule microarray, 635/667 nm fluorescence, artefact control for SMM compound annotation, primary screen (AID 1147);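 also: signal reflects streptavidin binding to arrayed compounds as a control protein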
Conditions: higher = more signal

Chain of Streptavidin (Streptomyces avidinii) (P22629 whole entry, looked up): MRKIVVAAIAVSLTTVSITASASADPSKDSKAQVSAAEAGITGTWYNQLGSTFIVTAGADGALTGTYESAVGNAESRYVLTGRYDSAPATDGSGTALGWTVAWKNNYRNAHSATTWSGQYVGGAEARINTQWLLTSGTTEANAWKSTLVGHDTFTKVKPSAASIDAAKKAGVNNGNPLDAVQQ

| Compound | composite z-score |
| --- | --- |
| C=CCOC(=O)[C@@H]1[C@H]2C(=O)O[C@H](c3ccccc3)[C@H](c3ccccc3)N2[C@H](c2ccc(OCCOC(=O)[C@H]3C[C@H]4C(=O)N5CCC[C@H]5C(=O)N4[C@H]3c3ccc(O)cc3)cc2)[C@@]12C(=O)Nc1ccccc12 | 0.239 |
| C[C@@H]1CC[C@H]2C(=O)N3[C@@H](CC[C@@H](C)[C@@H]3c3cccc(N4CCOCC4)c3)C(=O)N2[C@H]1c1cccc(N2CCOCC2)c1 | 0.766 |
| COc1ccc(-c2ccccc2[C@@H]2N[C@H](C(=O)O)CC[C@H]2C)cc1 | 0.376 |
| CN1CCC(CCCO)=CC1C1CC1 (stereo not drawn) | -0.0672 |
| C=CCC(OC(C)=O)[C@@H]1[C@@H](N(Cc2cc3ccccc3o2)C(=O)c2ccc(C)cc2)c2cc(OCCCO)ccc2N1C(=O)c1ccc2ccccc2n1 (stereo partly drawn) | 0.184 |
| C[C@H]1COC(=O)[C@H](Cc2ccccc2)NC(=O)[C@@H](C)COC(=O)[C@H](Cc2ccccc2)NC1=O | 1.65 |
| CCN1C(C)=C(C(=O)OC)[C@@H](c2ccccc2)N2C(=O)[C@@]3(C(=O)OC)O[C@@]12[C@@H]1C(=O)N(c2ccccc2)C(=O)[C@@H]13 | 0.424 |
| CCCC/C=C/[C@H]([C@@H](O)Cc1ccccc1)N(CC#Cc1ccccc1)Cc1ccccc1Br | -0.951 |
| Cc1ccc(S[C@]2(C(=O)NCCCN(C)C)CC(=O)N(C3CCCCC3)[C@@H]2c2ccc(CO)cc2I)cc1 | -0.806 |
| CO[C@@H]1COC(=O)[C@H](C)NC(=O)CC=C[C@@H](C)[C@H](NS(=O)(=O)c2ccc(C)cc2)COC(=O)CC=C[C@@H]1C | -0.193 |
| C=CCNC(=O)[C@H]1[C@@H]2C(=O)O[C@@H](c3ccccc3)[C@@H](c3ccccc3)N2[C@@H](c2ccccc2OCCO)[C@]12C(=O)N(C(=O)OCCOC)c1ccc(C#CCC(C(=O)OC)C(=O)OC)cc12 | -0.204 |
| CC(=O)NCCCC[C@@H]1NC(=O)[C@@H]2C[C@H](C(=O)NCCCCCCN(C)C)[C@H](c3ccc(O)cc3)N2C1=O | 1.24 |
| O=C(NCC(O)CO)[C@]1(Cc2ccccc2)N=C(c2ccc(OCCCO)cc2)O[C@@H]1c1ccccc1 (stereo partly drawn) | 1.38 |
| C[C@H]1NC(=O)[C@@H](C)NC(=O)[C@@]23C(=O)N[C@@H](Cc4ccccc4)C2[C@H](C)[C@@]2(C)O[C@H]2C3/C=C/C/C=C\CNC1=O (stereo partly drawn) | -0.594 |
| CC(C)N1CC=CC23O[C@@H]4/C=C\CCCOC(=O)C4[C@H]2C(=O)N(CCO)[C@@H]3C1=O (stereo partly drawn) | -0.0353 |
| C=CC[C@]1(C(=O)O)N=C(c2ccc(OCCCO)cc2)O[C@H]1c1ccccc1 | 0.0596 |
| CC(C)CNC(=O)[C@@]1(C)c2ccccc2C(=O)N(Cc2ccc(OC(F)(F)F)cc2)[C@H]1c1ccc(CO)cc1 | -1.12 |
| CO[C@H]1COC(=O)[C@H](Cc2ccccc2)NC(=O)CC=C[C@@H](C)[C@H](OC)COC(=O)CC=C[C@@H]1C | -0.129 |
| C=C(COC)/C(=C/C[C@@H](OC(=O)c1ccncc1)c1ccc(OCCO)cc1)c1cc(C(=O)OC)ccc1OC | 1.14 |
